TDP1 cell noCPT: qHTS for Inhibitors of human tyrosyl-DNA phosphodiesterase 1 (TDP1): qHTS in cells in absence of CPT | Potency, µM (series often up to 46.2 µM), for inactives: at the top dose activity change, negative = growth inhibition, usual class: inhibitors | hit rate 15% among 420,000 | DT40 Tdp1-/- hTDP1 cells, no CPT, ATP luminescence, 48 h; note: % is set by controls: 0 for no effect and ±100 for the full control effect; nearly all actives have a fitted effect of over 55% in size
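Compound effects on proliferation are scored in DT40 Tdp1-/-;hTDP1 cells in the absence of CPT. ATP levels (CellTiter-Glo luminescence) are recorded after a ≥48 hr, 37 °C incubation.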
HepG2 viability: counter-screen for TGF-b inhibitors: cytotoxicity in HepG2 cells. Potency, µM (highest dose often 46.1 µM), without a hit: at the highest dose activity change, negative = cytotoxicity, usual class: cytotoxic. HepG2 CAGA-GFP viability, ATP luminescence, 18 h. AID 588856. hit rate 0.76% among 410,000
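HepG2 CAGA-GFP cells (1000/well, DMEM with 1% FBS) received compound, then TGF-beta at 500 pg/mL final, and were incubated 18 hours at 37 degrees C. Viability was read by CellTiter-Glo luminescence. Media-only wells were set as complete cell-killing and DMSO as no toxicity.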
HT1080NT lethal: kills 2HG-producing HT-1080-NT fibrosarcoma cells; HT-1080-NT fibrosarcoma viability, CellTiter-Glo ATP luminescence, 48 h; Potency, µM (titrated, usually from 46.1 µM), for the others: at the top dose activity, negative = less viability, hits mostly cytotoxic; hit rate 1.6% among 360,000;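 note: NT is the 2HG producing partner of a matched IDH1 knockdown line; 0% = DMSO-treated cells and -100% = media-only wells without cells; nearly all actives have a fitted effect of over 55% in size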
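750 cells/well, RPMI + 5% FBS; 2 h settle, compound pin-transfer, 48 h at 37 degrees C. CellTiter-Glo 10 min RT, luminescence. Normalized to DMSO and media-only wells.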
HT1080 IDH1KD tx: HT-1080 IDH1 knockdown cell toxicity (counter line) | HT-1080 IDH1 knockdown viability, ATP luminescence, 48 h | Potency, µM (doses to about 46.1 µM), for the others: top-dose activity, negative = toxicity, most hits filed as cytotoxic | hit rate 2% among 360,000 | AID 686971;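 note: 0% = DMSO wells and -100% = cell-free medium wells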
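Using the IDH1-knockdown HT-1080 line run in the same batch and compound series as the NT line, viability after 48 h at 37 °C was determined by CellTiter-Glo luminescence and expressed as % activity.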
TGFb inhibitor: blocks TGF-b signaling | HepG2 CAGA-GFP TGF-b/SMAD3 reporter, GFP fluorescence, 18 h; TGF-beta stimulated, 500 pg/mL final | Potency, µM (titrated, usually from 46.1 µM), for inactives: top-dose activity, negative = inhibition, usual class: inhibitors | hit rate 1.2% among 410,000; note: % is set by controls: 0 for no effect and ±100 for the full control effect; nearly all actives have a fitted effect of over 65% in size
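Per well, imaged GFP fluorescence of HEPG2 CAGA-GFP cells gives the signal; cells get compound, then TGF-beta (500 pg/mL final), 18 h at 37 degrees C; %Activity versus -TGF-beta and +DMSO controls.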
DT40 TDP1 CPT: growth inhibition of DT40 Tdp1-/-;hTDP1 cells with camptothecin (screen for TDP1 inhibitors). Potency, µM (top dose mostly 46.2 µM), inactives show at the top dose activity change, negative = growth inhibition, hits mostly inhibitors. AID 686979. hit rate 12% among 420,000. chicken DT40 Tdp1-/-;hTDP1 cells + 20 nM CPT, ATP luminescence, 48 h; note: % is set by controls: 0 for no effect and ±100 for the full control effect; nearly all actives have a fitted effect of over 55% in size
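Chicken DT40 Tdp1-/- cells complemented with human TDP1, 400 cells/well, exposed to compounds plus 20 nM camptothecin for at least 48 h at 37 C; viability read as ATP content by CellTiter-Glo luminescence.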
* marks the source's active call; other numbers are inactive results; ? = inconclusive; / = no result shown; ! = not active in a repeat; [ ] = another dose, or the depositor's remark. Compounds with a hit are over-represented: about 17% of the library has one in this group of screens. Calls come from the whole dose curve; as a rule, active = well fitted curve in the direction sought with a large enough effect; inconclusive = small, poorly fitted or top-dose-only effect, or another doubt; inactive = no such curve, though single readings can be large; an effect the other way counts as inactive or inconclusive. Potency is the fitted concentration of half-maximal effect.

SMILES	TDP1 cell noCPT	HepG2 viability	HT1080NT lethal	HT1080 IDH1KD tx	TGFb inhibitor	DT40 TDP1 CPT
CC(=O)N1CCC[C@@]2(CCN(Cc3cc(C(F)(F)F)cc(C(F)(F)F)c3)C2)C1	-28%	/	/	/	/	-14%
CSc1nc(N(C)NC(=O)c2ccc(Cl)cc2)c2ccccc2n1	0.33µM*	-17%	0.73µM*	?	?	0.26µM*
CC1=NN(Cc2ccccc2)C(=O)C1C(c1ccncc1)C(C#N)C#N (centres undefined)	?	-3%	-2%	-1%	?	?
CC1(C(=O)NCc2cccs2)Cc2c(-c3ccc4c(c3)OCO4)ccnc2O1 (centres undefined)	2.3µM*	3%	?	?	-22%	1.3µM*
CCc1noc(C)c1C(=O)Nc1ccc(C(F)(F)F)cc1	-1%	-1%	-6%	1%	-3%	-12%
COC(=O)c1cc(CNC(=O)c2ccccc2F)cc(NC(=O)c2ccccc2OC)c1	23µM*	/	/	/	/	-17%[9.04 µM]
CC(=O)Nc1ccc(NC(=O)c2ccc(N(C)S(=O)(=O)c3ccc(C)cc3)cc2)cc1	-6%	-25%	?	?	-2%	-9%
NS(=O)(=O)c1ccc(NC(=O)CN2CCN(S(=O)(=O)c3ccc(F)cc3)CC2)cc1	21µM*	-1%	8%	3%	3%	21µM*
CC(C)Cc1nc2oc3c(NCCCN4CCOCC4)ncnc3c2c2c1CCC2	?	-15%	8%	-4%	-29%	16µM*
COc1ccc(OCC(O)Cn2c(=N)n(Cc3ccccc3)c3ccccc32)cc1 (centres undefined)	6.5µM*	-97%	?	11µM*	?	?
CCS(=O)(=O)NCCCCc1ccccc1	-4%	0%	1%	0%	8%	3%
COC(=O)c1c(NC(=O)CCS(=O)(=O)c2ccccc2)sc2c1CCN(C)C2	3.7µM*	25%	15%	16%	?	5.8µM*
O=C(C1CC1)N1CCc2cc(S(=O)(=O)N3CCN(c4ccccc4)CC3)ccc21	-28%	4%	-12%	-9%	-18%	-17%
O=C(NCc1ccc(Cl)cc1)C1CCN(S(=O)(=O)c2ccc(F)cc2)CC1	18µM*!	-2%	-11%	-8%	-10%	3.7µM*
COc1ccccc1N1CCN(C2CCCN(C(=O)CN3CCCC3=O)C2)CC1 (centres undefined)	-16%	-6%	0%	0%	8%	-5%
Cn1cnnc1SCc1ccc(C(=O)N/N=C(/CCC(=O)O)c2ccc(C(C)(C)C)cc2)cc1	-8%	1%	1%	12%	9%	-1%
COc1ccc(C2CCc3cc4c(cc3C2=NOC(C)=O)OCO4)cc1OC (centres undefined)	15µM*	-5%	0%	?	-8%	21µM*
COc1ccc(-c2cc3ccccc3s2)cc1[C@H]1[C@H]2C=CC[C@@H](C)[C@@H]2C(=O)N1Cc1ccccc1	18µM*	-3%	0%	-2%	6%	?
Cc1cccc(C)c1NC(=O)C(CCc1ccccc1)n1c(=O)c(-c2ccccc2)nc2ccccc21 (centres undefined)	4.1µM*	/	?	?	/	3.3µM*
O=C(Cc1ccc(F)cc1)N1CCC(N2CCC(C(=O)N3CCOCC3)CC2)CC1	-13%	-3%	5%	-2%	-4%	0%
C=CCn1c(SCC(=O)NCCC2=CCCCC2)nc2ccc(Cl)cc2c1=O	?	9%	-2%	2%	-7%	23µM*
Cn1c(=O)c2ccccc2n(CC(=O)N2CCCc3ccccc32)c1=O	?	2%	8%	12%	-9%	-23%
CCCN1C(C(=O)c2ccccc2)=C(OC(=O)COc2ccccc2)c2ccccc2S1(=O)=O	4.1µM*	-24%	/	/	?	4.1µM*
Cc1cccc(C)c1OCCCn1c(CCNC(=O)C2CCCCC2)nc2ccccc21	18µM*	-94%	/	/	11µM*	15µM*
O=C(CSc1ncnc2sccc12)Nc1ccccc1F	-1%	-2%	4%	-9%	-19%	0%
SMILES	TDP1 cell noCPT	HepG2 viability	HT1080NT lethal	HT1080 IDH1KD tx	TGFb inhibitor	DT40 TDP1 CPT
COC(=O)c1ccc(-c2sc3nc(N4CCOCC4)c4c(c3c2N)CCCC4)o1	26µM*	-13%	-1%	1%	9%	18µM*
CN=C1S/C(=C\c2ccc(N3CCOCC3)c(F)c2)C(=O)N1C	15µM*	-15%	1%	1%	13%	?
CC(=O)N1CCCc2cc(S(=O)(=O)N3CCCC(C(=O)Nc4cccc(C)c4)C3)ccc21 (centres undefined)	-18%	1%	3%	-14%	0%	-28%
COc1ccc(Cl)cc1NS(=O)(=O)c1cccc(C(=O)NCCCN2CCOCC2)c1	-20%	-22%	0%	0%	6%	-17%
Cc1ccc2nc(NC(=O)C3CCN(S(=O)(=O)c4cnc[nH]4)CC3)sc2c1	16µM*	-41%	-4%	-7%	-16%	?
CCOc1ccc(CCNC(=O)CCn2ccc3cc(S(=O)(=O)N4CCCC4)ccc32)cc1	?	-5%	-13%	-12%	?	?
CCC1(CCC(C)C)SC(N)=NC1=O (centres undefined)	2%	0%	0%	1%	-11%	2%
CN(C)S(=O)(=O)N1CCC(Oc2ccc(C(=O)NCC(C)(C)CO)cc2)CC1	?	2%	-12%	-13%	-10%	9%
COC(=O)c1ccc2c(c1)N(Cc1ccccc1)C(=O)c1ccccc1S2(=O)=O	?	-32%	/	/	?	16µM*
CC(=O)Nc1ccccc1-c1nc(CNC(=O)c2ccc(F)c(F)c2)c(C)o1	-11%	/	/	/	/	-6%
N#Cc1c(N)n(Cc2ccccc2)c(=O)c2cc([N+](=O)[O-])ccc12	18µM*	6%	-2%	-9%	30%	16µM*
O=S(=O)(c1ccc(Oc2ccc3c(c2)OCO3)c(S(=O)(=O)N2CCOCC2)c1)N1CCOCC1	11µM*	-85%	/	/	18%	0.89µM*
CCNc1nc(-c2sc(NC(=O)C(C)(C)C)nc2C)c(-n2cc(-c3ccccc3)nn2)s1	7.3µM*	/	?	?	/	10µM*
O=C[C@H](O)[C@@H](O)[C@H](O[C@H]1O[C@H](CO)[C@@H](O[C@H]2O[C@H](CO)[C@@H](O)[C@H](O)[C@H]2O)[C@H](O)[C@H]1O)[C@H](O)CO	-2%	/	/	/	/	-6%
CC(=O)c1c(C)cc(C)c(CSc2nnc(-c3ccco3)o2)c1C	22µM*	-24%	-14%	-27%	-5%	13µM*
CC(NS(=O)(=O)c1ccc(Br)cc1)C(c1cccs1)N1CCOCC1 (centres undefined)	?	-1%	-8%	12%	0%	18µM*
Cc1ccc(C2(C)NC(=O)N(CC(=O)Nc3cc(S(=O)(=O)N(C)C)ccc3C)C2=O)cc1 (centres undefined)	?	-18%	-20%	-23%	-6%	?
COc1ccc(-n2c(=O)c3c4c(sc3n(Cc3ccccc3Cl)c2=O)CCC4)c(OC)c1	21µM*	4%	/	/	-22%	?
